# Laboratory results published in PubChem BioAssay.
# The source made the active and inactive calls.
# Key:
# [1] = optical density shifts of acrAB sulA E. coli – strain DRC41, OD650, 48 h, E. coli filamentation inducer project, primary screen (AID 1152); details: higher = more signal, called active from +8 up or from −8 down;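 note: E. coli MC1000 strain DRC41 lacking acrAB efflux pump and sulA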
# [2] = probe aLefty1 binding on compound microarray – biochemical, small-molecule microarray, 635/667 nm fluorescence, primary screen (AID 1153); details: higher = more signal;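 note: score merges spot fluorescence with signal-to-noise ratio from the scanned slide images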
# [3] = plasmodial surface anion channel blockers, osmotic lysis – cell-based, P. falciparum Indochina, OD700, 1 h, primary screen (AID 1154); details: P. falciparum Indochina infected RBC osmotic lysis, higher = more signal, called active from +8 up or from −8 down
# [4] = plasmodial surface anion channel blockers, osmotic lysis – cell-based, P. falciparum Indochina, OD700, 2 h, primary screen (AID 1155);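 note: lysis reports solute entry through the parasite surface anion channel PSAC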; details: P. falciparum Indochina infected erythrocytes, higher = more signal, called active from +8 up or from −8 down
# [5] = changes in parasitized red cell lysis, either direction – P. falciparum Indochina, OD700, 3 h, PSAC antagonist project, primary screen (AID 1156); details: P. falciparum-infected erythrocytes, osmotic lysis, higher = more signal, called active from +8 up or from −8 down
# [6] = plasmodial surface anion channel blockers, osmotic lysis – cell-based, P. falciparum Indochina, OD700, 18 h, primary screen (AID 1157); details: P. falciparum Indochina infected erythrocytes, osmotic lysis OD700, 18 h; higher = more signal, called active from +8 up or from −8 down
# [7] = S6 kinase pathway phospho-S6 level changes – cell-based, A549, cytoblot, luminescence, serum-stimulated, primary screen (AID 1158); details: 5 h, higher = more signal;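 note: serum-stimulated A549 lung adenocarcinoma cells; signal is phosphorylated S6 detected by cytoblot immunostaining with HRP secondary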
# [8] = target: NADPH oxidase 2 (Homo sapiens) (UniProt P04839); experiment: compounds shifting NOX2 Amplex Red fluorescence – cell-based, HEK293-NOX2, PMA-stimulated, NOX inhibitor project, primary screen (AID 1159); details: 45 min, higher = more signal, called active from +8 up or from −8 down; note: test concentration not given here
# [9] = target: NADPH oxidase 4 (Homo sapiens) (UniProt Q9NPH5); experiment: compounds shifting NOX4 Amplex Red fluorescence – cell-based, HEK293-NOX4, tetracycline-induced, NOX inhibitor project, primary screen (AID 1160); details: HEK293-NOX4, Amplex Red H2O2 fluorescence, 45 min; higher = more signal, called active from +8 up or from −8 down
# [10] = target: NADPH oxidase 5 (Homo sapiens) (UniProt Q96PH1); experiment: compounds shifting NOX5 Amplex Red fluorescence – cell-based, HEK293-NOX5, NOX inhibitor project, primary screen (AID 1161); details: HEK293-NOX5, ionomycin, 45 min, higher = more signal
# [11] = compound effects on lung adenocarcinoma cell viability – A549, calcein-AM fluorescence, 48 h, basal, profiling panel (AID 1162); details: higher = more signal; note: test concentration not given here
# [12] = compound effects on differentiated 3T3-L1 adipocyte viability – cell-based, 3T3-L1 adipocytes, calcein-AM fluorescence, 48 h, basal, profiling panel (AID 1163); details: 3T3-L1 adipocytes viability, higher = more signal; note: test concentration not given here
# [13] = compound effects on hepatocellular carcinoma cell viability – HepG2, calcein-AM fluorescence, 48 h, basal, profiling panel (AID 1164); details: higher = more signal; note: test concentration not given here
# [14] = compound effects on multiple myeloma cell viability – MM1S, calcein-AM fluorescence, 48 h, basal, profiling panel (AID 1165); details: higher = more signal;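 note: viability of MM1S multiple myeloma cells under basal unstimulated conditions; test concentration not given here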
# [15] = calcein-AM signal in unstimulated myeloma cells – cell-based, calcein-AM fluorescence, 48 h, PK04 Diversity Set, profiling panel (AID 1166); details: RPMI8226 myeloma viability, higher = more signal;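 note: cells grown under basal conditions without added stimulus; test concentration not given here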
# [16] = JC-1 mitochondrial signal, unstimulated HepG2 cells – cell-based, JC-1 fluorescence, 24 h, 100 nL compound, profiling panel (AID 1167); details: HepG2 mitochondrial potential, higher = more signal; note: test concentration not given here
# [17] = JC-1 mitochondrial signal, unstimulated adipocytes – cell-based, JC-1 fluorescence, 3T3-L1 adipocytes, 24 h, 100 nL compound, profiling panel (AID 1168); details: JC-1 mitochondrial fluorescence, higher = more signal, called active from +8 up or from −8 down; note: test concentration not given here
# [18] = JC-1 mitochondrial signal, unstimulated myeloma cells – cell-based, JC-1 fluorescence, RPMI8226, 24 h, 100 nL compound, profiling panel (AID 1169); details: JC-1 mitochondrial potential fluorescence, higher = more signal; note: test concentration not given here
# [19] = JC-1 mitochondrial signal, unstimulated MM1S myeloma – cell-based, JC-1 fluorescence, 24 h, 100 nL compound, profiling panel (AID 1170); details: MM1S mitochondrial potential, higher = more signal; note: test concentration not given here
# [20] = resazurin metabolic signal in A549 cells – cell-based, resazurin fluorescence, 24 h, PK04 Diversity Set, profiling panel (AID 1171); details: A549 viability, higher = more signal, called active from +8 up or from −8 down; note: test concentration not given here
# NADPH oxidase 2 (Homo sapiens), sequence (P04839 whole entry, looked up): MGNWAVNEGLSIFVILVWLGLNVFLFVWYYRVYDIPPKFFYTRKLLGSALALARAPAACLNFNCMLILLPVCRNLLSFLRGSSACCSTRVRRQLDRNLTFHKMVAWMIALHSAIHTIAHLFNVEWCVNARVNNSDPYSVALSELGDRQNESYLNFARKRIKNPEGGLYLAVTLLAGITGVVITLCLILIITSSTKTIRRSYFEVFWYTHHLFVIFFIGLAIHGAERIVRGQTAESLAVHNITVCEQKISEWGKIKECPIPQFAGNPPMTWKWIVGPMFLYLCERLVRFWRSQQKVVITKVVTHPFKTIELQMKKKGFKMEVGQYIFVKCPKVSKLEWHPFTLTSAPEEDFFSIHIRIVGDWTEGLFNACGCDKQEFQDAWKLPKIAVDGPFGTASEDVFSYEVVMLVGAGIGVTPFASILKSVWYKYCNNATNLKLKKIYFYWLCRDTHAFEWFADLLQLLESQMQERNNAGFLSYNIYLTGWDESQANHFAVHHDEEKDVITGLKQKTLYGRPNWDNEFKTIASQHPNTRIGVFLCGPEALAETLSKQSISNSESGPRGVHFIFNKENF
# NADPH oxidase 5 (Homo sapiens), sequence (Q96PH1 whole entry, looked up): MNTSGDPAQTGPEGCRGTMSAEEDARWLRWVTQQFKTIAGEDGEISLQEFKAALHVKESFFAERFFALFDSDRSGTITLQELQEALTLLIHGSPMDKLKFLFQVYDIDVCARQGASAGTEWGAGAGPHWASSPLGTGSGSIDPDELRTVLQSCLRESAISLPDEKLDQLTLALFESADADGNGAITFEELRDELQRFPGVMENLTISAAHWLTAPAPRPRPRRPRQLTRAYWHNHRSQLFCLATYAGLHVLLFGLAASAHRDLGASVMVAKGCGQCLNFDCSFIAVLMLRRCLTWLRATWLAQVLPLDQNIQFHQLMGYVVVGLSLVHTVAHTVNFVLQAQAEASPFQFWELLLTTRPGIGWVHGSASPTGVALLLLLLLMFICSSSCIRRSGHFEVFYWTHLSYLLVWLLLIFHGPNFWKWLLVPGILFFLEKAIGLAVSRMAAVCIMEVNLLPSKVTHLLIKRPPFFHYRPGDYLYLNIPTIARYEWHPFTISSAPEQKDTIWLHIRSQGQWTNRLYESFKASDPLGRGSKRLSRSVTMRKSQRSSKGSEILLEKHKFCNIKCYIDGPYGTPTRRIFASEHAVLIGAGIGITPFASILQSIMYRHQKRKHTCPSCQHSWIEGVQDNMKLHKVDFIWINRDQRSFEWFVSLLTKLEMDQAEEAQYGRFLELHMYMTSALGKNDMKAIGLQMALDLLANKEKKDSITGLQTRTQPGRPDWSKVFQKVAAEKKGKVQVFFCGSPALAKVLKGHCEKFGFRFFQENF
# NADPH oxidase 4 (Homo sapiens), sequence (Q9NPH5 whole entry, looked up): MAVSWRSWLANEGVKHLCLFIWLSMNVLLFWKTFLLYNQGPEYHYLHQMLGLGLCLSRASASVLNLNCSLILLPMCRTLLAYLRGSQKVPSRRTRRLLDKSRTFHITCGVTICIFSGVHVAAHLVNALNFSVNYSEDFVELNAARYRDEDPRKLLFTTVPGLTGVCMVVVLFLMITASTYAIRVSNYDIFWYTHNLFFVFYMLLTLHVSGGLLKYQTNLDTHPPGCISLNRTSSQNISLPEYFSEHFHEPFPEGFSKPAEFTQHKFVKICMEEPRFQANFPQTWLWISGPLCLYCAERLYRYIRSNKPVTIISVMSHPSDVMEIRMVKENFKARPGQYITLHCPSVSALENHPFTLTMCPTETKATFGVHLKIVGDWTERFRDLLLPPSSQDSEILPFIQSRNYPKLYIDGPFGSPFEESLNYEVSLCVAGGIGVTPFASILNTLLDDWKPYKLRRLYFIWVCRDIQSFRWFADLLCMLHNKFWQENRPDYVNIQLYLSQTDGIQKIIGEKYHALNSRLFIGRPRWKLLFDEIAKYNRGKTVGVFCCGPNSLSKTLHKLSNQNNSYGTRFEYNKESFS
SMILES,z-score [1],composite z-score [2],z-score [3],z-score [4],z-score [5],z-score [6],z-score [7],z-score [8],z-score [9],z-score [10],z-score [11],z-score [12],z-score [13],z-score [14],z-score [15],z-score [16],z-score [17],z-score [18],z-score [19],z-score [20]
CC(=O)OC[C@H]1O[C@H](C#CCCCc2ccccc2)C=C[C@@H]1OC(C)=O,-0.802 (inactive),-0.0536,3.35 (inactive),0.23 (inactive),-0.213 (inactive),0.148 (inactive),-0.0744,-1.19 (inactive),0.903 (inactive),0.839,-0.442,-0.0563,-2.26,-3.51,-3.61,-1.12,0.288 (inactive),-0.861,-2.26,0.899 (inactive)
CC1CC/C=C\[C@H]2OC34C=CCN(C(C)C)C(=O)[C@H]3N(CCCO)C(=O)[C@@H]4C2C(=O)O1 (stereo not given in full),0.658 (inactive),-0.0536,0.0261 (inactive),-0.0331 (inactive),-0.0769 (inactive),-0.207 (inactive),-0.251,1.57 (inactive),0.213 (inactive),2.02,-0.478,-0.156,-0.381,-0.929,0.449,0.486,0.51 (inactive),-0.0642,0.687,0.385 (inactive)
CO[C@@H]1COC(=O)CC=C[C@@H](C)[C@H](OC)COC(=O)[C@H](COCc2ccccc2)NC(=O)CC=C[C@H]1C,-0.991 (inactive),-0.147,-0.129 (inactive),0.151 (inactive),0.181 (inactive),0.354 (inactive),0.354,-1.79 (inactive),0.0385 (inactive),0.0539,-0.0667,0.461,0.422,-0.0878,0.651,0.0535,-0.303 (inactive),0.577,0.179,-0.27 (inactive)
[N-]=[N+]=NCc1ccccc1C[C@]1(C(=O)NCc2ccccc2)N=C(c2ccc(OCCCO)cc2)O[C@H]1c1ccccc1N=[N+]=[N-],0.0901 (inactive),-0.7,30.6 (active),30.6 (active),2.72 (inactive),3.32 (inactive),-0.275,-0.349 (inactive),-0.15 (inactive),-1.66,-0.71,0.0331,-1.03,-2.98,-4.24,0.504,-0.249 (inactive),-1.17,-1.5,-0.883 (inactive)
Cc1ccc(S[C@]2(C(=O)NCC(F)(F)F)CC(=O)N(Cc3ccccc3Cl)[C@@H]2c2ccc(CO)cc2I)cc1,0.973 (inactive),0.051,5.02 (inactive),0.898 (inactive),0.276 (inactive),0.524 (inactive),-0.35,0.861 (inactive),-1.67 (inactive),0.799,-1.08,-0.798,0.995,-2.24,-2.67,0.627,-0.541 (inactive),-0.566,-1.18,0.318 (inactive)
C=CC[C@@H]1C=C[C@H](ON=C2c3cc(OC)ccc3O[C@H](c3cccc(OC)c3)[C@H]2O)[C@@H](CO)O1,0.97 (inactive),-0.0011,2.12 (inactive),0.637 (inactive),0.562 (inactive),0.49 (inactive),-0.171,-0.334 (inactive),0.593 (inactive),0.021,0.27,-0.855,0.925,0.334,-0.0859,-1.45,0.704 (inactive),-0.148,-1.12,-1.25 (inactive)
C=CCNC(=O)[C@H]1[C@@H]2C(=O)O[C@@H](c3ccccc3)[C@@H](c3ccccc3)N2[C@@H](c2ccc(O)cc2)[C@]12C(=O)N(C(=O)OCCOC)c1ccc(C#CC3=CCCCC3)cc12,-0.383 (inactive),1.81,1.65 (inactive),0.929 (inactive),0.0207 (inactive),0.506 (inactive),-0.25,1.96 (inactive),-0.149 (inactive),1.47,-1.1,0.537,-0.444,-2.53,-3.23,-1.47,-0.777 (inactive),-0.611,-0.324,0.512 (inactive)
COC(=O)[C@H](C)NC(=O)CCC1CC(OC(=O)NCc2cccc3ccccc23)CC2(CCCC(COC(=O)NCCc3ccc(Cl)cc3)O2)O1 (stereo not given in full),0.434 (inactive),-0.375,0.119 (inactive),-0.214 (inactive),-0.801 (inactive),-0.193 (inactive),0.362,0.779 (inactive),1.18 (inactive),1.55,0.346,0.118,0.0326,-0.333,-0.94,0.159,-0.294 (inactive),-0.318,-0.197,0.871 (inactive)
COc1ccc(OC[C@H]2Cc3c(-c4ccccc4)nc4c(c3CO2)CN(CCOc2ccccc2)CC4)cc1,0.481 (inactive),-0.0141,15.4 (active),0.946 (inactive),0.661 (inactive),-0.718 (inactive),1.76,-0.0596 (inactive),-1.68 (inactive),-1.04,0.823,1.04,0.562,-2.69,-1.81,3.51,0.367 (inactive),-0.177,0.656,-0.634 (inactive)
